Source: PubChem BioAssay (NCATS)
“And” between values parts separate entries of the source, which are not always exact repeats. Equal values may be shown once. The source made the active and inactive calls. The call rests on the fitted dose curve; in most records, active means well fitted activation curve with a large enough effect; inconclusive means small, poorly fitted or top-dose-only effect; inactive means no such curve, though single readings can be large or run the other way.

Target: Cytochrome P450 3A4 (Homo sapiens) (UniProt P08684)
Experiment: qHTS Assay for Activators of Cytochrome P450 3A4 (AID 885); further: nearly all actives have a fitted effect of over 65% in size
Details: recombinant CYP3A4, Luciferin-PPXE luminescence, 60 min; series mostly up to 57.1 µM; activity change, positive = activation: at the top concentration
Method in brief: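 CYP3A4 activity: Luciferin-PPXE O-dealkylation, 25uM substrate, 200mM KPO4, RT throughout. Read-out is luciferase luminescence; higher values reflect activation.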

Sequence of Cytochrome P450 3A4 (Homo sapiens) (P08684 whole entry, looked up): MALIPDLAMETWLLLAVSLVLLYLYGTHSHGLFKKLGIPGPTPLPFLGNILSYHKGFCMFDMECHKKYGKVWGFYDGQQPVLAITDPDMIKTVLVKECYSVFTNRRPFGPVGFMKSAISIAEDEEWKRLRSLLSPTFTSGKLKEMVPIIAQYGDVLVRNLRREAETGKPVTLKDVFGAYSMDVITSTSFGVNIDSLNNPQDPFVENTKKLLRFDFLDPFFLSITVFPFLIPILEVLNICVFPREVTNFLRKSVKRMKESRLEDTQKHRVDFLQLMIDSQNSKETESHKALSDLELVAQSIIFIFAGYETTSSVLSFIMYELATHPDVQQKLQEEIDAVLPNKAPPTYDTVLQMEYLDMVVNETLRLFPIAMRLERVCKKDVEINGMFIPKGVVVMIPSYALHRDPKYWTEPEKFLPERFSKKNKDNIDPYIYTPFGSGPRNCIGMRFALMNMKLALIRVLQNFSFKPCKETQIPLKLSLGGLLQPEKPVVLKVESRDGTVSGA

Activity change, positive = activation, inactive:
CCC1=C2CC[C@H]3C(=O)N(CC(=O)OC)C(=O)[C@H]3[C@H]2[C@@]2(C)C(=O)N(CC3CC3)C(=O)N2C1=O -52.9%
Cn1c(=O)cc(N)n(Cc2ccccc2)c1=O -51.2%
COC(=O)[C@@H]1C[C@H]2CC[C@H](O)C[C@H]2N1Cc1ccc(C)s1 -34.9%
FC(F)(F)c1ccc(CN2C[C@@H]3C(c4ccc(Cl)nc4)C4(c5ccccc5)CC3(C4)[C@H]2c2ccccc2)cc1 (some centres not stated) -45.7%
CC(C)=CCC/C(C)=C/CO/N=C1/C[C@@H](O)[C@@H](O)[C@@H]2[C@H]3C(=O)N(c4ccc(F)cc4F)C(=O)[C@@H]3CC[C@H]12 -35.2% [at 11.4 µM]
CC(=O)OC[C@@H]1O[C@H](C/C=N\O[C@@H](C)c2cn([C@H](CO)Cc3ccccc3)nn2)C=C[C@@H]1OC(C)=O -51.6% [at 11.4 µM] and -34% [at 11.4 µM]
COC(=O)NC(/C(C(=O)OC)=C(\C)NCc1ccccc1)c1ccccc1 (configuration not stated) -30.2% [at 11.4 µM]
CO[C@H]1COC(=O)[C@@H](C)COC(=O)[C@@H](COCc2ccccc2)NC(=O)C/C=C\[C@H]1C -40.1% [at 11.4 µM]
CO[C@H]1COC(=O)C/C=C\[C@H](C)[C@H](OC)COC(=O)[C@@H](C)COC(=O)C/C=C\[C@@H]1C -30.8% [at 11.4 µM] and -38.4% [at 11.4 µM]
N#CCC(=O)NC(=O)NCC1CC1 -36.4%
CC(C)=CCC/C(C)=C/CO/N=C1/C[C@@H](O)[C@@H](O)[C@@H]2[C@@H]3C(=O)N(C4CCCCC4)C(=O)[C@H]3CC[C@H]12 -36.4% [at 11.4 µM]
CO[C@H]1COC(=O)[C@H](Cc2ccccc2)NC(=O)C/C=C\[C@@H](C)[C@H](OC)COC(=O)C/C=C\[C@@H]1C -59.6% [at 11.4 µM]
Cc1c(O)c(O)cc2c1oc1c3ccccc3oc(=O)c21 -53.9%
C[C@@H](c1ccccc1)N1C(=O)[C@H]2[C@H]3[C@H](O)[C@H](O)C/C(=N/OCc4ccccc4)[C@H]3CC[C@@H]2C1=O -40.9% [at 11.4 µM]
C#CCCCO/N=C1/C[C@@H](O)[C@@H](O)[C@@H]2[C@@H]3C(=O)N(CCC(=O)OCC)C(=O)[C@H]3CC[C@@H]12 -45.7% [at 11.4 µM]
COC(=O)c1ccc(C23CC4(C2)[C@H](CN(CC2CCCCC2)[C@@H]4c2ccccc2)C3c2ccc(C(F)(F)F)cc2)cc1 (some centres not stated) -54.9%
CN1C[C@@H]2C(c3ccc(Cl)nc3)C3(c4ccc(C#N)cc4)CC2(C3)[C@H]1c1ccccc1 (some centres not stated) -44.9%
CCCCCCN(C(=O)CCCCCN1C(=O)NC(c2ccc(-c3ccccc3)cc2)C(C(=O)OCc2ccccc2)=C1C)C(C(=O)NCCCC)c1ccccc1 (configuration not stated) -45.7%
CC(=O)O[C@H]1C2=CO[C@H](C)[C@H]3[C@H]4C5=C([C@H](O)[C@H]6O[C@@H]6C5=O)[C@H](O[C@H]4C)[C@@]23C(=O)[C@H]2O[C@@H]21 -42.7% [at 11.4 µM]
C/C(CCN1CCCc2nc(C)c(C)cc21)=N\OC[C@@H](C)[C@H](OCc1ccccc1)C(C)C -46.3% [at 11.4 µM]
Clc1ccc(C2[C@H]3CN(Cc4ccc(-c5ccccc5)cc4)[C@H](c4ccccc4)C34CC2(c2cccnc2)C4)cn1 (some centres not stated) -52%
CO[C@H]1COC(=O)[C@H](C)COC(=O)[C@@H](Cc2ccccc2)NC(=O)C/C=C\[C@H]1C -39.6% [at 11.4 µM]
COC(=O)[C@@H]1C[C@@]2(O)[C@H](O)[C@H](O)[C@H](O)C[C@H]2N1Cc1ccc(N2CCN(C)CC2)cc1 -46%
Cn1c(N)c(C(=O)COC(=O)c2cc(C3CC3)nc3ccccc23)c(=O)n(Cc2ccccc2)c1=O -53%
COC(=O)c1cccc(C23CC4(C2)[C@H](CN(Cc2ccc(-c5ccccc5)cc2)[C@@H]4c2ccccc2)C3c2ccc(C(F)(F)F)cc2)c1 (some centres not stated) -49.9%
CCC1=C2CC[C@H]3C(=O)N(C)C(=O)[C@H]3[C@H]2[C@@]2(C)C(=O)N(CC(=O)OC)C(=O)N2C1=O -52.5%
COC(=O)c1ccc(C23CC4(C2)[C@H](CN(Cc2ccc(C(F)(F)F)cc2)[C@@H]4c2ccccc2)C3c2ccccc2)cc1 (some centres not stated) -48.5%
